D1 antagonist = human D1 dopamine receptor antagonism; activity change, negative = inhibition, % at 10 µM; hit rate 3.2% among 360,000; HEK293 TREx D1 cells, calcium flux, dopamine EC80; active compounds read low; in the data active = activity change below about -30%; note: % is set by controls: 0 for no effect and ±100 for the full control effect
Target sequence (P21728 whole entry, looked up): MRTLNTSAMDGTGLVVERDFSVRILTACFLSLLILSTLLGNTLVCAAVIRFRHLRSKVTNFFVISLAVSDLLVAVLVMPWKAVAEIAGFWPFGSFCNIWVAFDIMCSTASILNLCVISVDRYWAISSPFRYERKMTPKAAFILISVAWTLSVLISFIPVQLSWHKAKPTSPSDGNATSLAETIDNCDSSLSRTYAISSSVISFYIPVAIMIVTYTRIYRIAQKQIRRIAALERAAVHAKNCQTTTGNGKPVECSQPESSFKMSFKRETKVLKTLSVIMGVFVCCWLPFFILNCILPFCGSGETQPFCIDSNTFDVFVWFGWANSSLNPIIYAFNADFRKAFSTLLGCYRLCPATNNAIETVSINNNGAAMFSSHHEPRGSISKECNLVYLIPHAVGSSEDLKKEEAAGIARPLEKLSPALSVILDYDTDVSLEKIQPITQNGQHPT
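Calcium flux readout: force-coupled, inducible Hek293 Trex D1 line, cells induced overnight at 30 C with tetracycline, dye-loaded 30–90 min at RT. Antagonism scored against EC80 dopamine challenge given 180 s after compound.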
D1 PAM = enhances dopamine response at the human D1 receptor; P21728; HEK293 TREx D1 cells, calcium flux, dopamine EC20 potentiation; potentiation, % at 10 µM; hit rate 0.036% among 360,000; AID 504651; in the data active = potentiation above about 30%; note: 0% is about no effect
DRD3 antagonist = blocks the human D3 dopamine receptor; P35462; D3R cells, DiscoveRx beta-arrestin luminescence, antagonist mode; active compounds read low; max response, negative = inhibition, %; hit rate 2.5% among 360,000; in the data active = max response below about -50%; inconclusive = no clear call, values can overlap the other calls; note: % is set by controls: 0 for no effect and ±100 for the full control effect
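Cells plated overnight at 1500 cells/well, then exposed to library compounds with dopamine controls for 90 minutes at 37 degrees C. DiscoveRx reagent added for 30–60 minutes at room temperature; luminescence read, quantitative HTS format.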
D1 ag = activates the human D1 dopamine receptor | hit rate 1% among 360,000 | activation, % at 2 µM | HEK293 T-REx D1 cells, calcium flux, agonist mode | P21728; in the data active = activation above about 30%; note: 0% is about no effect
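Tetracycline-induced HEK293 TREx D1 cells, force-coupled to calcium signalling, were dye-loaded with a no-wash calcium kit. Compound was pin-added after a 10 s baseline. Fluorescence was read kinetically at 1 cycle/s for 180 s, with calcium rises flagged as agonism.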
DRD3 agonist = activates the human D3 dopamine receptor; P35462; D3R DiscoveRx beta-arrestin cells, luminescence, 90 min; max activation, %; hit rate 0.58% among 410,000; in the data active = max activation above about 30%; note: 0% is about no effect
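Agonist mode: compounds and dopamine controls were applied to plated cells for 90 min at 37 degrees C after an overnight attachment at 1500 cells/well. Luminescent read-out followed 30 - 60 minutes at room temperature with DiscoveRx detection reagent.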
* hit, by the source's call; ? = inconclusive; · = no result given. Sampled rows, rich in hits. Any-hit rate of the full collection: about 6%.

SMILES	D1 antagonist	D1 PAM	DRD3 antagonist	D1 ag	DRD3 agonist
COc1ccc(-c2csc(Nc3ccccc3)[n+]2Cc2ccccc2)cc1	-6	-5	16	5	4
O=C1C(=O)c2c(C(=O)c3ccccc3)coc2-c2ccccc21	-57*	-2	-25	0	2
Cc1cc(Cl)ccc1NC(=O)CCCn1nc(C)c2c(C)n(-c3ccccc3)nc2c1=O	-32*	2	·	-2	8
O=C(C[C@@H]1CC[C@@H]2[C@H](COC[C@H](O)CN2Cc2cccc(C(F)(F)F)c2)O1)NCc1ccc(Cl)cc1	·	·	18	·	-2
Cc1ccc(OCCCN(C)C)c(Br)c1	6	-2	4	1	-20
Cc1cc(C)c(NC(=O)CSc2ncc(S(=O)(=O)c3ccc(C(C)(C)C)cc3)c(=O)[nH]2)c(C)c1	-7	1	·	14	-9
CCOC(=O)c1c(-c2ccccc2)oc2ccc(N(C(C)=O)S(=O)(=O)c3cc(C)ccc3C)cc12	-3	-2	·	5	3
COc1ccc(CCn2c(SCCN3CCCCC3)nc3ccccc3c2=O)cc1OC	-6	-1	-103*	4	-3
N#Cc1ccccc1S(=O)(=O)N1CCN(C(=O)Cc2coc3cc(O)ccc23)CC1	-43*	-7	?	1	-6
CC(C)Cc1nn2c(=O)cc(COC(=O)c3ccccc3NC(=O)c3ccccc3)nc2s1	22	2	·	4	-12
CCC1Nc2ncnc(N3CCOCC3)c2N(Cc2ccccc2)C1=O (centres undefined)	-2	-5	-5	2	-19
O=C(/C=C/c1ccccc1)NC1CCS(=O)(=O)C1 (centres undefined)	-16	-1	6	0	3
CC1(C)Cc2cccc(OCC(=O)NCc3ccccc3F)c2O1	-35*	0	5	3	-4
CN1CCN(Cc2cc(Cl)c3cccnc3c2OC(=O)c2cccs2)CC1	-14	-8	7	3	5
O=C(NCCc1ccccc1)C1Cc2c(-c3ccccc3)ccnc2O1 (centres undefined)	·	·	-67*	·	-10
CC(C)C1Cc2c(sc3c2c(=O)n(Cc2ccccc2)c2nncn32)CO1 (centres undefined)	4	0	-53*	2	-12
CC(=O)O[C@]1(C(C)=O)CC[C@H]2[C@@H]3C=C(Cl)C4=CC(=O)CC[C@]4(C)[C@H]3CC[C@@]21C	15	-5	24	3	19
Cc1ccc(P(=O)(O)c2ccc(C)cc2)cc1	-7	-4	-20	3	-9
COc1ccc(C2CC(O)(c3ccccc3)Oc3cc(OC)c(OC)c(OC)c32)cc1 (centres undefined)	-36*	-3	9	3	6
CCc1cccc(OCCCCNCCCOC)c1	4	3	-79*	2	-39
CCCC(C(=O)Nc1ccncc1)c1ccccc1 (centres undefined)	-40*	-6	24	9	-16
CN(CCOc1ccc(Cl)cc1)Cc1cccc(S(=O)(=O)N(C)C)c1	15	-4	-5	4	47*
O=C(Nc1ccc2oc(-c3ccc4ccccc4c3)nc2c1)c1cc(Cl)ccc1Cl	11	1	·	3	-3
CCOC(=O)c1sc(NS(=O)(=O)c2ccccc2)nc1C	-21	-4	-60*	4	-15
CC(=O)n1nc(-c2ccco2)nc1N	4	-3	4	5	8
SMILES	D1 antagonist	D1 PAM	DRD3 antagonist	D1 ag	DRD3 agonist
Cc1ccc(-c2cc(C(=O)NCc3ccccc3)c3c(-c4ccc(C)cc4)[nH]nc3n2)cc1	14	-2	·	9	0
Cn1c(O)c(/C=N/NC(=O)c2cc3ccccc3cc2O)c2ccccc21	-17	·	23	147*	29
CCC1(c2ccccc2)NC(=O)N(CC(=O)NNC(=O)CCN2CCN(c3ccccc3)CC2)C1=O (centres undefined)	15	-3	-56*	2	-11
Cc1cccc(N2CCN(CCCNC(=O)c3ccc(NC(=O)C4=CSCCO4)cc3)CC2C)c1 (centres undefined)	-40*	-16	?	18	-24
COc1ccc(/C=C/C(=O)O)cc1S(=O)(=O)NCc1ccccc1	3	-3	-17	2	36*
COc1cc(/C=C2/N=C(C3CCCCC3)OC2=O)cc(OC)c1OC	2	-5	-69*	3	-4
Cc1cc(C)nc(N/N=C/c2ccc3c(c2)OCCO3)n1	-32*	-5	-5	2	-3
Cc1oc2c(C)c3oc(=O)c4c(c3cc2c1C)CCCC4	-5	5	26	1	32*
COc1ccccc1N(CC(=O)NCCSCc1ccccc1)S(=O)(=O)c1ccc(C)cc1	1	-6	14	12	3
COc1ccc(N2CC(NC(=O)COc3ccc4ccccc4c3)CC2=O)cc1 (centres undefined)	·	-3	·	8	-9
CC(C)(C)C1CCc2c(C(=O)N/N=C/c3cccs3)csc2C1 (centres undefined)	10	8	?	3	32*
O=C(NCCCN1CCN(c2cccc(Cl)c2)CC1)Nc1ccccc1C(F)(F)F	-55*	-1	·	32*	-4
COc1cccc(/C=C2\SC(=S)N(CCC(=O)N3CCCCC3CCO)C2=O)c1 (centres undefined)	-31*	-1	-14	5	1
CCc1ccc(NC(=O)NNC(=O)CCc2ccccc2)cc1	-61*	-5	-7	1	-16
CN(Cc1ccccc1F)c1ccc(S(=O)(=O)N2CCCC2)cn1	-32*	-8	11	13	0
COc1ccc(NC(=O)CN2CCc3ccccc3C2)c(OC)c1	-10	-9	-10	1	-23
O=C(CN1C(=O)NC2(CCCC2)C1=O)Nc1cc(Cl)ccc1N1CCCCC1	2	0	-8	42*	1
CCOC(=O)CCNCc1ccc(OC)c(OC)c1	-9	-2	2	2	1
C=CCn1c(=O)/c(=C/c2ccc(Cl)cc2)s/c1=C(/C#N)c1nnc2n1CCCCC2	-4	-7	-14	2	-3
Cc1cc(C)n(-c2nc3ccccc3nc2Nc2ccc(Cl)c(Cl)c2)n1	-1	-4	·	-1	-8
CCOc1ccc(C2c3[nH]c4ccccc4c3CCN2CCCn2cccn2)cc1 (centres undefined)	-20	-3	-14	1	-5
CC(=O)c1nn(-c2ccc(Cl)cc2)c(=O)[nH]c1=O	20	-7	10	0	0
CCOC(=O)c1cccc(NC(=O)CSc2ncc3c(n2)-c2ccc(Cl)cc2N(Cc2ccccc2)S3(=O)=O)c1	-75*	0	·	7	-13
Cc1ccccc1OCC(O)CN1CCN(CCN2C(=O)c3cccc4cccc(c34)C2=O)CC1 (centres undefined)	3	-10	-86*	-1	-18
